Experimental findings from PubChem BioAssay (NCATS) are described below.

Results filed as inconclusive are left out. Unmarked numbers belong to inactive results. Calls come from the whole dose curve; as a rule, active = well fitted curve in the direction sought with a large enough effect; inconclusive = small, poorly fitted or top-dose-only effect, or another doubt; inactive = no such curve, though single readings can be large; an effect the other way counts as inactive or inconclusive.

Sequence of Glutaminase kidney isoform, mitochondrial (Homo sapiens) (O94925 whole entry, looked up, canonical isoform): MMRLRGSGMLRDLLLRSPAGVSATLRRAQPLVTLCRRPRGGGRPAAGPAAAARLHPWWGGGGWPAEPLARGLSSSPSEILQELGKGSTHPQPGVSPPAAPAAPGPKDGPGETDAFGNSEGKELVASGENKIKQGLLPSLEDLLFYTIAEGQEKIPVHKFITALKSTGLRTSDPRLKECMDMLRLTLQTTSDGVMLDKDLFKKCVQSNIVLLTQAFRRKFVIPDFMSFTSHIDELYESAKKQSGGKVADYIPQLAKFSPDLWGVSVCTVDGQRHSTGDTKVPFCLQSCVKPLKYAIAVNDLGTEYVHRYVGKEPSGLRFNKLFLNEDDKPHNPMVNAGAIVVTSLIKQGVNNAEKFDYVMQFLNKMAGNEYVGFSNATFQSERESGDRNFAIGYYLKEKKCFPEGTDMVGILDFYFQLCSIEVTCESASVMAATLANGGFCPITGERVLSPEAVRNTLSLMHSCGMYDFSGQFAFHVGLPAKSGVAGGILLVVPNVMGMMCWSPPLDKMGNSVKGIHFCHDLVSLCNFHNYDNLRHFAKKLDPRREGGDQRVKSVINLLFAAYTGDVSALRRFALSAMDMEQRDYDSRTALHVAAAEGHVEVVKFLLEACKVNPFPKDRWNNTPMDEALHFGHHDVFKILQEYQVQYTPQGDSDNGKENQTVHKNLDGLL

For one test, the target named is Glutaminase kidney isoform, mitochondrial (Homo sapiens) (UniProt O94925). Nature of the test: qHTS for Inhibitors of Glutaminase (GLS): LOPAC Validation (AID 624146).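 Note: glutamate product detected by oxidase and peroxidase coupled Amplex red fluorescence gain; % is set by controls: 0 for no effect and ±100 for the full control effect; nearly all actives have a fitted effect of over 60% in size.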 The conditions noted are these: glutaminase enzyme activity inhibition; series mostly up to 46.1 µM; activity change, negative = inhibition: at the top concentration. The method in brief:
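hKGA in 45 mM KH2PO4 (pH 8.2), 0.02% Tween-20 with compound, then 1mM L-Glutamine (stock as added) plus glutamate oxidase/HRP/Amplex red coupling mix. Fluorescence read initially and after 30 min at RT; signal change reflects glutamate formation.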
(qHTS replaces the single test concentration by a dilution series.)
For the compound `CN1[C@@H](CC(=O)c2ccccc2)CCC[C@H]1C[C@H](O)c1ccccc1`, the “activity change, negative = inhibition” value is -15.1%.
Take `CN(C)CCC(c1ccc(Cl)cc1)c1ccccn1` (configuration not stated): the “activity change, negative = inhibition” value was 3.11%.
With `N.N.O=C(O)C1(C(=O)O)CCC1.[Pt]`, the “activity change, negative = inhibition” value was 2.63%.
On the same count and under the same terms, the same measure for `CN1CC(=O)N/C1=N/C(=O)Nc1cccc(Cl)c1`: 0.172%; for `CC(C)Cc1ccc([C@H](C)C(=O)O)cc1`: -11.4%.
Same read-out and setting: as for `O=C(O)/C=C/C(O)c1ccc(Cl)cc1` (configuration not stated), the figure is -15.4%.

Test system in another test: not listed separately
Nature of the test: qHTS of Trypanosoma Brucei Inhibitors: LOPAC Validation (AID 624147). Note: 0% is about no effect. The conditions noted are these: purified enzyme assay, luminescence, 45 min; series mostly up to 57.5 µM; activity change, negative = inhibition: at the top concentration. The method in brief:
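T. brucei PYK with substrate was exposed to pin-transferred compounds across a concentration series, then started with 130 uM ADP (final). After 45 min at room temperature, Kinase-Glo Plus luminescence was read, normalized and curve-fitted.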
`CN1[C@@H](CC(=O)c2ccccc2)CCC[C@H]1C[C@H](O)c1ccccc1`: the “activity change, negative = inhibition” value was -12.3%.
Consider `CN(C)CCC(c1ccc(Cl)cc1)c1ccccn1` (configuration not stated), for which the “activity change, negative = inhibition” value is -2.34%.
Still for that read-out and setting: the same measure for `CC1OC1P(=O)(O)O` (configuration not stated): -6.91%; for `CN1CC(=O)N/C1=N/C(=O)Nc1cccc(Cl)c1`: -10.6%.
Same read-out and setting: the same measure for `CC(C)Cc1ccc([C@H](C)C(=O)O)cc1`: 1.95%; for `O=C(O)/C=C/C(O)c1ccc(Cl)cc1` (configuration not stated): -8.1%.
